These results are taken from PubChem BioAssay AID720541 (National Center for Advancing Translational Sciences (NCATS), 2013).

The structures appear in SMILES notation. Screen size: about 1,300 compounds; about 420 (32%) were called active. Roughly 32% stayed inconclusive and do not appear here. The list shows a part of the results. Unmarked numbers belong to inactive results. Calls follow the shape of the dose curve; as a rule, active = well fitted inhibition curve with a large enough effect; inconclusive = small, poorly fitted or top-dose-only effect; inactive = no such curve, though single readings can be large or run the other way.
% is scaled to controls: 0 for no effect and ±100 for the full control effect; potency is read from the fitted curve at half-maximal effect.

This assay concerns the target C-terminal-binding protein 1 (Homo sapiens) (UniProt Q13363). Kind of assay: qHTS for Inhibitors of the Phosphatase Activity of Eya2: Carboxyl-terminal binding protein (CtBP) Counterscreen for Cherry-picked Compounds. Also: nearly all actives have a fitted effect of over 65% in size. Particulars: purified protein-protein binding, AlphaScreen, 3 h; series mostly up to 46.1 µM; activity change, negative = inhibition: at the top concentration. Put shortly: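 Cherry-picked compounds (final 2.5 nM–46 uM) were incubated 2 h at RT with 25 nM CtBP-6xHIS and 25 nM GST-E1A. Alpha beads (20 ug/mL) were then added for 1 h, light-protected; DMSO and E1A peptide inhibitor wells set the normalization.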
In general terms: qHTS replaces the single test concentration by a dilution series.
With `Cc1[nH]n(-c2cccc3ccccc23)c(=O)c1C=Nc1ccc2[nH]c(=O)[nH]c2c1`, the Potency was 7.57 µM (active).
The same measure, in the same setting: under `CN(C)c1ccc(/C=C2\C=Cc3ccccc32)cc1` stands 8.49 µM (active); under `CN(C)c1ccc(/C=C/C=C2/C=Cc3ccccc32)cc1`, 5.36 µM (active); under `CN(C)c1ccc(C(=C2C=CC(=[N+](C)C)C=C2)c2c(O)c(S(=O)(=O)[O-])cc3cc(S(=O)(=O)O)ccc23)cc1`, 9.53 µM (active).
Turning to `O=C(/C=C/c1ccco1)Nc1ccccc1N1CCCC1`, the “activity change, negative = inhibition” value was -24.3%.
On the same count and under the same terms, under `O=C(CSc1nnc2c(n1)[nH]c1ccccc12)Nc1cccc(S(=O)(=O)N2CCOCC2)c1` stands -21%.
Consider `O=C(Nc1nc2ccc(F)cc2s1)C1=NN(c2ccccc2)C(=O)CC1`, for which the “activity change, negative = inhibition” value is -3.84%.
For `C[C@H](O)[C@@H]1CN2CCc3c([nH]c4ccc(-c5ccc6c(c5)OCO6)cc34)[C@@H]2C[C@@H]1N(C)C(=O)NC1CCCCC1`, the “activity change, negative = inhibition” value was -13.4%.
`N#Cc1c2nc3ccccc3nc2n2cc(NC(=O)c3ccc(F)cc3)ccc12`: the Potency was 3.79 µM (active).
In the case of `Cc1cc2oc(C(=O)N(Cc3ccc(N(C)C)cc3)CC3CCCO3)c(C)c2cc1C` (stereo not drawn), the “activity change, negative = inhibition” value is -65.1%.
Same read-out and setting: under `CC1CCCCC1Nc1nc2ccc(Cl)cc2n2cnnc12` (stereo not drawn) stands -14.8%; under `COc1cccc(C2c3[nH]c4ccccc4c3CCN2Cc2cnn(C)c2)c1` (stereo not drawn), -26.5%.
In the case of `CCN(CC)c1ccc(/C=C/c2c(C)cnc3ccc(C)cc23)cc1`, the Potency was 8.49 µM (active).
`COc1ccc(S(=O)(=O)N2CCN(C(=O)c3cc4c(s3)CCC4)CC2)cc1`: the “activity change, negative = inhibition” value is -5.73%.
The same measure, in the same setting: under `S=C(NC1CC1)NC1CCCc2ccccc21` (stereo not drawn) stands 0.976%; under `CCC(C)C(CO)NC(=O)/C=C/[C@H]1O[C@@H](n2cnc3c(NC(=O)c4ccccc4)ncnc32)[C@H](O)[C@@H]1O` (stereo partly drawn), 2.64%; under `COC(=O)c1ccc(OC(=O)c2cccnc2)cc1`, -29.8%.
`O=C(c1cccc(-n2cccc2)c1)N1CCN(S(=O)(=O)c2ccccc2)CC1`: the “activity change, negative = inhibition” value is -25.9%.
For `COc1cc(NC(=O)c2cccs2)c(OC)cc1NC(=O)CCC(=O)Nc1ccc2ncccc2c1`, the Potency is 1.69 µM (active).
On the same count and under the same terms, under `O=C(O)c1ccccc1NC(c1ccccc1)c1ccc2cccnc2c1O` (stereo not drawn) stands 1.9 µM (active).
With `CNc1ccc(/C=C2\C=Cc3ccccc32)cc1OC`, the Potency was 8.49 µM (active).
For `FC(F)(F)c1ccc(CN2C[C@@H]3C(c4ccc(Cl)nc4)C4(c5cccnc5)CC3(C4)[C@H]2c2ccccc2)cc1` (stereo partly drawn), the “activity change, negative = inhibition” value was -13.9%.
Turning to `COc1cc(CNC(=O)Nc2nc(C(N)c3ccccc3)cs2)cc(OC)c1OC` (stereo not drawn), the Potency was 13.5 µM (active).
The same measure, in the same setting: with `OCCN(Cc1cccnc1)Cc1ccccn1` the figure was 5.36 µM (active).
On to `O=C(Oc1ccc(C(=S)N2CCCCC2)cc1)c1ccccc1F`, for which the “activity change, negative = inhibition” value is -20.3%.
`COc1cc(NC(=O)c2ccccc2Cl)ccc1NC(=O)c1cccs1`: the “activity change, negative = inhibition” value is 5.26%.
Regarding `CN(C)c1ccc(C2C=Cc3ccccc32)c2ccccc12` (stereo not drawn), the Potency was 9.53 µM (active).
Turning to `CCOC(=O)C(C)N1C(=O)S/C(=C\c2ccc(-c3ccccc3C(=O)O)o2)C1=O` (stereo not drawn), the Potency was 15.1 µM (active).
As for `Cc1cccc(NC(=S)N(CCN2CCOCC2)Cc2cc3cc4c(cc3[nH]c2=O)OCCO4)c1`, the “activity change, negative = inhibition” value was 10.2%.
In the case of `COc1ccc(C(NC(C)=O)c2ccc3cccnc3c2O)cc1OC` (stereo not drawn), the Potency is 1.35 µM (active).
As for `O=c1cc(Nc2ccc3c(c2)OCO3)[nH]c(=O)n1-c1ccc(Br)cc1`, the “activity change, negative = inhibition” value was -29.6%.
As for `Cc1ccc(/C=C/C(=O)Nc2ccc(N(C)C)cc2)o1`, the Potency is 15.1 µM (active).
Consider `CCOc1ccc(C2C3=C(Nc4nc(N)[nH]c(=O)c42)c2ccccc2C3=O)cc1` (stereo not drawn), for which the Potency is 2.39 µM (active).
The same measure, in the same setting: with `COc1ccc2c(c1)C=C/C2=C\c1ccc(N(C)C)cc1` the figure was 6.75 µM (active); with `CN1/C(=C\C(=S)NC(=O)c2ccccc2Cl)C(C)(C)c2ccccc21`, 15.1 µM (active).
For `Cc1nc2ncccn2c1-c1csc(Nc2ccccc2)n1`, the Potency is 2.39 µM (active).
On the same count and under the same terms, with `O=C(COc1ccccc1)Nc1nnc(-c2ccco2)o1` the figure was 16.9 µM (active).
Regarding `Cc1cc(NC(=O)c2cccs2)cc(-c2nc3ncccc3o2)c1O`, the “activity change, negative = inhibition” value is -0.85%.
On the same count and under the same terms, under `CCN(CC)c1ccc(N=Cc2cc(Br)ccc2O)cc1` stands 5.98%.
On to `CC(C)Cn1c(SC(C)C(=O)Nc2ccc(N3CCOCC3)cc2)nc2ccccc21` (stereo not drawn), for which the “activity change, negative = inhibition” value was -22.3%.
On to `NNC(=O)c1nc[nH]c1C(=O)Nc1ccccn1`, for which the Potency is 8.49 µM (active).
Still for that read-out and setting: with `O=C(Nc1nncs1)c1cc(-c2ccco2)nc2ccccc12` the figure was 13.5 µM (active).
`O=c1cc2oc3cc(O)c(O)cc3c(-c3ccccc3[N+](=O)[O-])c-2cc1O`: the Potency is 9.53 µM (active).
Turning to `Cc1ccc(C(=O)Nc2cccc(-c3nc4ncccc4o3)c2)cc1`, the “activity change, negative = inhibition” value was -45%.
With `O=C(Nc1ccc(F)cc1)c1nc[nH]c1C(=O)O`, the Potency was 7.57 µM (active).
In the case of `CC1CCCN(c2ccc3nc4ccccc4c(=O)n3n2)C1` (stereo not drawn), the Potency was 7.57 µM (active).
For the compound `Cc1cnc2ccc(I)cc2c1/C=C/c1ccc(N(C)C)cc1`, the Potency was 10.7 µM (active).
For the compound `Cc1ccc(C2CC(c3ccc(Br)cc3)=NN2C(=O)CSC2=NN3CCCC(=O)N=C3S2)cc1` (stereo not drawn), the “activity change, negative = inhibition” value was -12.1%.
Take `C[C@@H](NC(=O)c1nc[nH]c1C(=O)N[C@@H](Cc1ccccc1)C(=O)OC(C)(C)C)c1ccccc1`: the “activity change, negative = inhibition” value was -2.64%.
On to `O=C(CSc1ccc2nnc(-c3ccccn3)n2n1)Nc1ccccc1C(F)(F)F`, for which the Potency is 10.7 µM (active).
Same read-out and setting: under `COc1ccc(-c2nnc(NC(=O)c3ccc(S(=O)(=O)N(C)CC4CCCO4)cc3)o2)c(OC)c1` (stereo not drawn) stands 16.9 µM (active); under `Cc1ccc(CNC(=O)C2CCN(S(=O)(=O)c3ccc4nc5c(c(C(=O)O)c4c3)CC(C)CC5)CC2)cc1` (stereo not drawn), 10.7 µM (active).
Still for that read-out and setting: under `CCOC(=O)Cc1nnc(NC(=O)C(CC)Sc2nnc3c4ccccc4n(C)c3n2)s1` (stereo not drawn) stands 13.5 µM (active).
In the case of `O=C1/C(=C\c2cccc([N+](=O)[O-])c2O)SC(=S)N1Cc1ccccc1`, the Potency was 8.49 µM (active).
As to `Nc1nc2nn(-c3ccccc3)nc2c(=O)[nH]1`, the Potency was 6.01 µM (active).
For the compound `Cc1cc(C(=O)O)ccc1-n1c(C)cc(C=C2C(=O)c3ccccc3C2=O)c1C`, the “activity change, negative = inhibition” value was -10.9%.
As to `COc1ccccc1N1CCN(/N=C/C=C\c2ccccc2[N+](=O)[O-])CC1`, the Potency was 15.1 µM (active).
Still for that read-out and setting: with `COc1ccc(Oc2nc(-c3ccccn3)ncc2OC)cc1` the figure was 10.7 µM (active).
Take `CCOC(=O)C1=C(N)Oc2c(oc(CO)cc2=O)C1c1ccc(Cl)cc1` (stereo not drawn): the “activity change, negative = inhibition” value was -7.43%.
Still for that read-out and setting: under `Cc1ccc(SCc2nc(N)nc(Nc3ccccc3C)n2)cc1C` stands -16.7%.
Consider `Cc1ccc(O)c(C(=O)c2cnc3c(c2)c(-c2ccc(F)cc2)c(C#N)c(=O)n3C)c1`, for which the “activity change, negative = inhibition” value was 50.2%.
Turning to `CCSc1nnc(-c2ccc(S(=O)(=O)N3CCOCC3)cc2)n1C`, the “activity change, negative = inhibition” value was 12%.
With `CCOC(=O)N1CCN(S(=O)(=O)c2ccc(C(=O)NNc3nc4ccc(Cl)cc4s3)cc2)CC1`, the “activity change, negative = inhibition” value was -11.8%.
As for `CCCc1ccc(C#N)c(SC2CC(=O)N(c3ccc(OC)cc3)C2=O)n1` (stereo not drawn), the “activity change, negative = inhibition” value is -12.5%.
`CCOc1ccc(NC(=O)COc2cccc3cccnc23)cc1S(=O)(=O)N1CCCC1`: the Potency was 16.9 µM (active).
As to `CC(C)c1ccc(C2c3[nH]c4ccccc4c3C[C@H]3C(=O)N(c4ccccc4C(=O)N4CCC[C@H]4C(=O)O)C(=O)N23)cc1` (stereo partly drawn), the “activity change, negative = inhibition” value is -23.3%.
On the same count and under the same terms, under `COc1ccc(CC(CC(=O)O)C(=O)Nc2ccc(Cl)c(Cl)c2)cc1` (stereo not drawn) stands 47.3%.
Consider `CCOc1ccc(Nc2nc(N)nc(CN(C)C3CCCCC3)n2)cc1`, for which the “activity change, negative = inhibition” value is -16.8%.
Regarding `Cn1c(=O)cc2c3c(c(N4CCCCC4)ccc31)C(=O)c1ccccc1-2`, the Potency was 3.79 µM (active).
Same read-out and setting: with `O=C(NN1C(=O)/C(=C/C=C/c2ccco2)SC1=S)c1ccncc1` the figure was 12 µM (active); with `O=C(NCCCNC1CCCCC1)c1ccc(/C=N/O)nc1`, 13.5 µM (active).
Take `Cc1nc(NC(=O)CSc2nnc(-c3ccccc3)c(-c3ccccc3)n2)c(Cl)cc1Cl`: the “activity change, negative = inhibition” value is -28%.
`O=C(O)c1ccc2c(c1)C(=O)N(c1cccc(-c3nc4ccccc4s3)c1)C2=O`: the “activity change, negative = inhibition” value is -6.77%.
With `CSc1nc(NCCOCCO)c2sc3nc(-c4ccco4)c4c(c3c2n1)CCC4`, the Potency was 5.36 µM (active).
As to `COCC(C)n1c(-c2ccc3c(c2)NC(=O)CO3)csc1=Nc1ccc(OC(F)F)cc1` (stereo not drawn), the “activity change, negative = inhibition” value was -25.4%.
Still for that read-out and setting: with `O=C(CSc1ccc2c(c1)OCCO2)Nc1ccc2c(c1)OCO2` the figure was -19.6%.
`CN(C)c1ccc(/C=C2\C(=O)/C(=C/c3ccc(N(C)C)cc3)c3ccccc32)cc1`: the Potency is 5.36 µM (active).
Still for that read-out and setting: under `CC(=O)Nc1ccc(S(=O)(=O)Nc2cccc3cccnc23)cc1` stands 4.26 µM (active).
Consider `CCC(C)Nc1ccc(NC(C)CC)cc1` (stereo not drawn), for which the Potency is 0.0849 µM (active).
The same measure, in the same setting: under `N#Cc1c(=O)c2nc(NCc3ccccc3)ncc2n2ccccc12` stands 4.26 µM (active); under `c1ccc(CSc2ccc3nnc(-c4ccccn4)n3n2)cc1`, 13.5 µM (active).
`COc1ccc(NC(=O)c2cc(S(=O)(=O)N3CCc4ccccc43)cn2C)cc1OC`: the “activity change, negative = inhibition” value is 4.75%.
As to `NC(=O)c1nn2c(C(F)(F)F)cc(-c3ccccc3)nc2c1Br`, the Potency is 10.7 µM (active).
With `N#Cc1c(N)n(-c2ccc(C(=O)O)cc2)c2nc3ccccc3nc12`, the Potency was 12 µM (active).
On the same count and under the same terms, under `O=C(CSc1nnc2c3ccccc3c3ccccc3c2n1)Nc1ccccc1F` stands 12 µM (active).
As to `Cc1ccc(NC(=O)CN2C(=O)S/C(=C\c3cc(Cl)c(OCC(=O)O)c(Cl)c3)C2=O)cc1`, the Potency is 15.1 µM (active).
As for `COc1cc2c(cc1N)-c1ccc(N)cc1C2=O`, the Potency is 16.9 µM (active).
Same read-out and setting: under `CCn1ccnc1CNCc1cn(-c2cc(C)ccc2C)nc1-c1ccccc1` stands 8.49 µM (active).
Regarding `CCOC(=O)c1nc(Nc2ccc(Nc3ccccc3)cc2)c2ccccc2n1`, the Potency is 13.5 µM (active).
As to `Clc1ccc(-n2nnnc2-c2cnc3ccccc3c2-c2ccccc2)cc1`, the “activity change, negative = inhibition” value was -9.82%.
`Cc1n[nH]c(=S)n(NC(=O)CC(=O)Nn2c(=S)[nH]nc(C)c2=O)c1=O`: the Potency was 1.2 µM (active).
Take `O=C(Nc1nc2c(F)cc(F)cc2s1)c1ccc([N+](=O)[O-])o1`: the “activity change, negative = inhibition” value was -19.4%.
Same read-out and setting: under `CCOC(=O)C1=C(COC(=O)CCOc2ccccc2)NC(=O)NC1C` (stereo not drawn) stands 4.16%.
Regarding `O=c1[nH]c(SCCOc2ccccc2F)nc2ccccc12`, the “activity change, negative = inhibition” value was -27.8%.
Take `COc1cc(OC)c(OC)cc1CCC(C)NCCC(c1ccccc1)c1ccccc1` (stereo not drawn): the Potency is 13.5 µM (active).
Same read-out and setting: with `COc1ccccc1CNC(=O)CSc1ccc(-c2ccccn2)nn1` the figure was 8.49 µM (active).
On the same count and under the same terms, under `Cc1csc(NC(=O)CSc2sc3c(O)cc(=O)[nH]c3c2C#N)n1` stands 12 µM (active).
For the compound `CN1/C(=C\C=C2/SC(=S)NC2=O)C(C)(C)c2ccccc21`, the Potency was 12 µM (active).
